The results in this text go back to PubChem BioAssay (NCI).

This is part of a sample that, as a whole, favours compounds with a hit. Of some 79,000 tested, about 15% had one in any assay. A number with no mark means an inactive call. Cut-off read from the data, not from the text of the source: active = growth inhibition above about 70%; inactive = the rest.

A short description of this assay: NCI Yeast Anticancer Drug Screen. Data for the mlh1 rad18 strain (AID 175). Conditions: S. cerevisiae mlh1 rad18 strain growth inhibition; at 50.0 µM; stronger effect = higher value. Here is the method:
Growth inhibition of yeast strains with defined genetic alterations is measured as a screen for potential anti-cancer activity. Selected strains with alterations in DNA damage repair or cell cycle control were exposed to compounds and growth inhibition was measured relative to vehicle treated controls. The strain used in this assay is mlh1 rad18
Turning to `C=CCN1CCCC1=O`, the growth inhibition is 4.05%. To `CC(C)(N)CO[C@H]1C[C@H]2CC[C@@]1(C)C2(C)C` belongs -6.15%; to `CCN(C(C)=O)c1ccc([N+](=O)[O-])cc1`, -13.7%; to `COC1OC(C(COC(C)=O)OC(C)=O)C(OC(C)=O)C(OC(C)=O)C1OC(C)=O` (stereo not given), -14.8%.

Consider `CC(C)c1ncc([N+](=O)[O-])n1C`, for which the growth inhibition is 8.75%.

Take `CC1(C)CCC(C)(C)NC(=S)N1`: the growth inhibition is 11.1%. As for `C=CC(C)C(C)(C)O` (stereo not given), the growth inhibition was -2.4%. In the case of `COc1cc(OC)c2cc(C(=O)c3ccc(C#N)cc3)c(=O)oc2c1` it was 32.2%; in that of `N#CCCN1C(=O)CCC1C(=O)O` (stereo not given), 13.3%; in that of `N#Cc1ccc(OC(=O)Nc2c(Cl)cc(Cl)cc2Cl)cc1`, 9.95%. As for `OCCNc1ccccc1`, the growth inhibition was 9.7%.

Turning to `C=CCNC(=S)N/C=C(/C(=O)c1ccccc1)c1ccccc1`, the growth inhibition was -53.6%. As for `CC(c1ccccc1)N(C)C` (stereo not given), the growth inhibition is 1.6%. In the case of `NC(CSSCC(N)C(=O)O)C(=O)O` (stereo not given) it was -2.05%; in that of `CC(=O)OC(C)c1cccc(C#N)c1` (stereo not given), 22%. In the case of `COCC(N)=O` it was 13.8%; in that of `O=c1cc(Cl)nc2ccccn12`, 4.5%. To `CCCC(=O)CC(=O)c1ccccc1` belongs 4.4%; to `CCOc1ccc(C(=O)O)cc1`, 31.1%. Regarding `Cc1ccc(S(=O)(=O)NC(=O)NCCSSCCNC(=O)NS(=O)(=O)c2ccc(C)cc2)cc1`, the growth inhibition was 7.95%. In the case of `O=C(NC1CCCCC1)c1ccc(Cl)cc1` it was -1.85%; in that of `O=C(CCl)Oc1ccc([N+](=O)[O-])cc1`, 26.6%; in that of `CC(C)C(C)(C)C(=O)C(C)(C)C(C)(C)C`, 7.95%. On to `NNC(=O)N/N=C1\C(=O)N(c2nccs2)C(=O)C(=O)C1c1nc2ccccc2s1` (stereo not given), for which the growth inhibition was -19.4%. In the case of `CC(C)C1CCC(C)C(O)C1` (stereo not given) it was 12.8%.

For `NCC(O)C(O)C(O)C(O)CO` (stereo not given), the growth inhibition is 0.95%.

As for `NNc1ncnc2c1ncn2C1OC(CO)C(O)C1O` (stereo not given), the growth inhibition was -15.2%. To `Cc1[nH]nc(C(N)=O)c1[N+](=O)[O-]` belongs 0.35%; to `Cc1cc(=O)n(Nc2ccccc2)c(O)c1C#N`, 3.15%. As to `C=CCS(C)(=O)=O`, the growth inhibition was -3.65%.

On to `O=C(NCc1ccco1)Nc1cccc2c(NC(=O)NCc3ccco3)cccc12`, for which the growth inhibition was 4.85%. In the case of `C1=NCCc2ccccc21` it was 15.2%; in that of `Nc1nc(Cl)cc(Cl)n1`, 3.25%; in that of `Cc1nc(C)c(C(=O)O)cc1C(=O)O`, 4%. In the case of `O=C(NCc1ccccc1)c1cccc([N+](=O)[O-])c1` it was 15.6%.

With `CC(C)OCC(CCl)OC(=O)Nc1ccccc1` (stereo not given), the growth inhibition was 31.7%. In the case of `O=C1C=C(c2ccccc2)C(O)(c2ccccc2)C1` (stereo not given) it was 6.15%; in that of `C[n+]1c(/C=C\C=C\N2CCCCC2)sc2ccccc21`, 27.9%; in that of `Cc1cc(Cc2ccccc2)c(O)c(Cc2ccccc2)c1`, 42.7%. Regarding `S=C(NCc1ccccc1)N1CCC(CCCC2CCN(C(=S)NCc3ccccc3)CC2)CC1`, the growth inhibition was -7.35%.
